We go through seven compounds from PubChem BioAssay (EPA / NIEHS).

Usually AC50 stands for the concentration at which the activity in the assay is half-maximal.

The structures appear in SMILES notation. Calls of active or inactive are those of the source. The calls were made as follows: active = hit-call score of the fitted dose curve at least 0.9, where 1 is the maximum; inactive = score below 0.9.

Assay [1] in a line: ATG_ISRE_CIS: Attagene CIS-FACTORIAL HepG2 Assay for human Interferon Regulatory Factor 1 (IRF1) binding to an Interferon-Stimulated Response Element (ISRE) (AID 2282948). To be noted: HepG2 ISRE cis-reporter (Attagene), mRNA transcription readout; actives raise or lower the signal. In a few lines:
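Cell-based cis-reporter assay; HepG2; 24 h exposure; reporter mRNA by RT-PCR plus capillary electrophoresis fluorescence; activity in either direction scored relative to DMSO.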

Assay [2] in a line: ATG_M_32_CIS: Attagene CIS-FACTORIAL HepG2 Assay for M32 Transcription Factor (Internal Marker) (AID 2282949).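 Also: background control marker of the multiplexed CIS panel rather than a real target.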 To be noted: HepG2 Attagene cis-factorial M32 reporter, mRNA; actives raise or lower the signal. The method, boiled down: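 Internal background marker read-out: RT-PCR/capillary electrophoresis fluorescence of reporter transcripts from transiently transfected HepG2 cells after 24 h chemical exposure. Activity fitted bidirectionally relative to DMSO negative control.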

The nature of assay [3]: ATG_M_06_CIS: Attagene CIS-FACTORIAL HepG2 Assay for M06 Transcription Factor (Internal Marker) (AID 2282950). The following applies: HepG2 Attagene CIS-FACTORIAL M06 internal marker reporter; actives raise or lower the signal. In a few lines: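 Internal background marker within multiplexed cis-reporter HepG2 system. Cells transiently transfected, dosed 24 h; reporter mRNA measured by RT-PCR, HpaI digestion and capillary electrophoresis. Bidirectional fit relative to DMSO.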

The target in assay [4] is Hypoxia-inducible factor 1-alpha (Homo sapiens) (UniProt Q16665). The assay can be described thus: ATG_HIF1a_CIS: Attagene CIS-FACTORIAL HepG2 Assay for human Hypoxia Inducible Factor 1 (HIF1A) (AID 2282951). The following applies: HepG2 Attagene cis-factorial HIF1a reporter transcription; actives raise or lower the signal. The method, boiled down: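 RT-PCR/capillary electrophoresis fluorescence readout of reporter transcripts from endogenous-TF-driven cis elements in transfected HepG2 cells, 24 h exposure; activity fitted in both directions against DMSO controls.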
Sequence of Hypoxia-inducible factor 1-alpha (Homo sapiens) (Q16665 whole entry, looked up): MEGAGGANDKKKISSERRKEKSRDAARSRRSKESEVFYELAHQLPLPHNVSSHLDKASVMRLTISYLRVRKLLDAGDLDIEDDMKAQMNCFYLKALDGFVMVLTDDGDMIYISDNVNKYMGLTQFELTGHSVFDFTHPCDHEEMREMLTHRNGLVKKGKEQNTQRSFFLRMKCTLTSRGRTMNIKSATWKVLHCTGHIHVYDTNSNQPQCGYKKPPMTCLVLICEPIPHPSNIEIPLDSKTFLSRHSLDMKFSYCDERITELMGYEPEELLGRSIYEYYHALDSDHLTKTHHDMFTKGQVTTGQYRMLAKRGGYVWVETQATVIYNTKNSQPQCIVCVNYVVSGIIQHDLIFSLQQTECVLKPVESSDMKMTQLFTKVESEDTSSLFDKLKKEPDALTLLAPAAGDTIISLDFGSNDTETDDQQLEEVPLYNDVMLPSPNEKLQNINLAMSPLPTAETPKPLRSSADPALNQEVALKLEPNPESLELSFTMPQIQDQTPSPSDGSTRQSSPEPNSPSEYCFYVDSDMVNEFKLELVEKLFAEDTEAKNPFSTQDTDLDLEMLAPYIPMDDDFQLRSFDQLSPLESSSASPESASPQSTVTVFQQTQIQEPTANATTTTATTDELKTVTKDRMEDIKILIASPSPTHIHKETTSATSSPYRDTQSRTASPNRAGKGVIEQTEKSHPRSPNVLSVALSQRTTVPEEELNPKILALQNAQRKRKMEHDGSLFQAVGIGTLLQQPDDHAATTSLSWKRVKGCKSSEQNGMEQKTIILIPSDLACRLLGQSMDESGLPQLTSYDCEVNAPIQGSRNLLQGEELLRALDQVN

Assay [5] deals with Hepatocyte nuclear factor 6 (Homo sapiens) (UniProt Q9UBC0). Nature of the assay: ATG_HNF6_CIS: Attagene CIS-FACTORIAL HepG2 Assay for human Hepatocyte Nuclear Factor 6 (HNF6) (AID 2282952). To be noted: HepG2 Attagene cis-factorial HNF6 reporter transcription; actives raise or lower the signal. In a few lines: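 Multiplexed mRNA reporter assay in transfected HepG2; 24 h dosing; RT-PCR plus capillary electrophoresis fluorescence; DMSO-referenced bidirectional curve fitting.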
Sequence of Hepatocyte nuclear factor 6 (Homo sapiens) (Q9UBC0 whole entry, looked up): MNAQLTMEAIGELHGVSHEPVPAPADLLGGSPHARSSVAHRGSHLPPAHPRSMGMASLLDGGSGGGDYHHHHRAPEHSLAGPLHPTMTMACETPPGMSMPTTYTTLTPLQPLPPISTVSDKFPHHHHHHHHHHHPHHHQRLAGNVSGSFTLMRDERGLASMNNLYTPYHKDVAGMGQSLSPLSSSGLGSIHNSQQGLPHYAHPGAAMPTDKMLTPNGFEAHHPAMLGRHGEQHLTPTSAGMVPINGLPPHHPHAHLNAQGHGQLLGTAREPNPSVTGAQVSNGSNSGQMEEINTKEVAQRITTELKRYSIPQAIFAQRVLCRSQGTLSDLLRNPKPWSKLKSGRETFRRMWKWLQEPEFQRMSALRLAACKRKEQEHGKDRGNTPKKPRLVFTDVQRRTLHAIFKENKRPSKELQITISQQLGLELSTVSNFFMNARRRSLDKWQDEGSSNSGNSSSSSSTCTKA

The target in assay [6] is Heat shock factor protein 1 (Homo sapiens) (UniProt Q00613). The assay can be described thus: ATG_HSE_CIS: Attagene CIS-FACTORIAL HepG2 Assay for human Heat Shock Transcription Factor 1 (HSE) (AID 2282953). The following applies: HepG2 HSE cis-reporter, Attagene RNA transcription; actives raise or lower the signal. The method, boiled down:
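HepG2 cells transfected with cis-promoter reporter units sensing endogenous transcription factor activity; reporter mRNA quantified 24 h post-dose by RT-PCR and capillary electrophoresis of 6-FAM-labelled products. Bidirectional fitting against DMSO.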

Assay [7] can be described thus: ATG_MRE_CIS: Attagene CIS-FACTORIAL HepG2 Assay for human Metal Responsive Element (MRE) (AID 2282954). To be noted: HepG2 MRE cis-reporter transcription, Attagene multiplex; actives raise or lower the signal. In a few lines:
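Fluorescent reporter fragments separated by capillary electrophoresis give mRNA induction for the MRE unit after 24 h treatment of transfected HepG2 cells. Endogenous transcription-factor activity is read; DMSO serves as negative control and baseline.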

A short description of assay [8]: ATG_PBREM_CIS: Attagene CIS-FACTORIAL HepG2 Assay for human Phenobarbital-responsive Enhancer Module (PBREM) (AID 2282955). The following applies: HepG2 PBREM cis-reporter, Attagene multiplexed transcription; actives raise or lower the signal. The method, boiled down:
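Reporter mRNA read by RT-PCR, 6-FAM primer extension, HpaI digestion and capillary electrophoresis. Transfected HepG2 cells, 24 h compound exposure. Gain or loss of signal fitted bidirectionally relative to DMSO baseline.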

Assay [9] concerns the target Paired box protein Pax-6 (Homo sapiens) (UniProt P26367). The assay can be described thus: ATG_Pax6_CIS: Attagene CIS-FACTORIAL HepG2 Assay for human Paired Box 6 (PAX6) (AID 2282956). To be noted: HepG2 CIS-FACTORIAL PAX6 reporter transcription, RNA readout; actives raise or lower the signal. The method, boiled down: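 Multiplexed cis-reporter HepG2 system; 24 h treatment; reporter mRNA read by RT-PCR/CE fluorescence; bidirectional fit vs DMSO.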

Assay [10] is described as follows: ATG_PXRE_CIS: Attagene CIS-FACTORIAL HepG2 Assay for human Pregnane X Receptor Element (PXRE) (AID 2282957). To be noted: HepG2 Attagene CIS-FACTORIAL PXRE reporter, mRNA; actives raise or lower the signal. The method, boiled down: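 Cells: HepG2, transiently transfected reporter units under cis promoter control. Exposure: 24 h. Detection: reporter mRNA via RT-PCR/CE fluorescence; bidirectional fitting, DMSO-referenced.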

A short description of assay [11]: ATG_PPRE_CIS: Attagene CIS-FACTORIAL HepG2 Assay for human Peroxisome Proliferator-activated Response Element (PPRE) (AID 2282958). To be noted: HepG2 PPRE cis-element reporter, Attagene transcription factor profiling; actives raise or lower the signal. The method, boiled down:
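Read-out: fluorescent reporter mRNA fragments resolved by capillary electrophoresis after RT-PCR. HepG2 cells carried transiently transfected PPRE-driven cis reporter constructs and were dosed for 24 h; gain or loss of signal fitted relative to DMSO.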

Assay [12] can be described thus: ATG_RORE_CIS: Attagene CIS-FACTORIAL HepG2 Assay for human RAR-related Orphan Receptor Element (RORE) (AID 2282959). To be noted: HepG2 Attagene cis-factorial RORE reporter, mRNA; actives raise or lower the signal. In a few lines: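 Readout: fluorescent reporter mRNA by RT-PCR plus capillary electrophoresis, 24 h after dosing transfected HepG2 cells. Endogenous transcription factor activity on a cis promoter element is measured. Gain or loss of signal fitted against DMSO.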

A short description of assay [13]: ATG_Sox_CIS: Attagene CIS-FACTORIAL HepG2 Assay for human SRY-box transcription factor (SOX) (AID 2282960). The following applies: HepG2 Attagene cis-factorial SOX reporter, mRNA; actives raise or lower the signal. In a few lines: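 Read-out: fluorescent RT-PCR products of SOX1-linked reporter transcripts resolved by capillary electrophoresis, fitted bidirectionally against DMSO. Transiently transfected HepG2 cells, 24 h after chemical exposure, endogenous transcription factor activity.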

For assay [14], the target named is Transcription factor Sp1 (Homo sapiens) (UniProt P08047). Nature of the assay: ATG_Sp1_CIS: Attagene CIS-FACTORIAL HepG2 Assay for human Specificity Protein 1 (Sp1) (AID 2282961). The following applies: HepG2 Sp1 cis-reporter transcription, actives raise or lower the signal. In a few lines: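 Read-out: fluorescence of 6-FAM-labeled, HpaI-digested RT-PCR products separated by capillary electrophoresis. HepG2 cells carried transfected cis-element reporter units and were exposed to chemicals for 24 h; gain or loss of signal fitted relative to DMSO.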
Sequence of Transcription factor Sp1 (Homo sapiens) (P08047 whole entry, looked up): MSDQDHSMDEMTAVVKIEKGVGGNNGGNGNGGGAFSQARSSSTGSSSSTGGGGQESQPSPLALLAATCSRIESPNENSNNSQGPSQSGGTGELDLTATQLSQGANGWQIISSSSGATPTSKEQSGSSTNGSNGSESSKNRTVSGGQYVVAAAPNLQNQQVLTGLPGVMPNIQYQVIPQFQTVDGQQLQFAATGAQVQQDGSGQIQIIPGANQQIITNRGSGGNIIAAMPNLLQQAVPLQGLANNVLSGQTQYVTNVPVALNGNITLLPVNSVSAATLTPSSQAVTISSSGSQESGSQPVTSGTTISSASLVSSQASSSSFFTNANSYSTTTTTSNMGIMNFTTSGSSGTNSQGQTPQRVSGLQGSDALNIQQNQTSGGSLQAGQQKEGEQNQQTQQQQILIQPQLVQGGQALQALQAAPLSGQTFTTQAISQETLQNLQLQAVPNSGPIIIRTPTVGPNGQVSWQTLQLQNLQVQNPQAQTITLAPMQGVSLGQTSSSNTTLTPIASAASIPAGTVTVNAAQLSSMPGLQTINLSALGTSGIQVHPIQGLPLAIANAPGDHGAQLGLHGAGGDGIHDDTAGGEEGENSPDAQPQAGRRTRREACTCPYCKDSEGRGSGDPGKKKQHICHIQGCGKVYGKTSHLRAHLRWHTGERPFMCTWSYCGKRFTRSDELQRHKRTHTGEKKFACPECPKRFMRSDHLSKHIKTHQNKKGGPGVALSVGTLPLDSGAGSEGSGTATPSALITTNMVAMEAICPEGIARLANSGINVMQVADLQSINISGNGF

Assay [15] is described as follows: ATG_SREBP_CIS: Attagene CIS-FACTORIAL HepG2 Assay for human Sterol Regulatory Element Binding (SREBP) (AID 2282962). The following applies: HepG2 Attagene cis-factorial SREBP reporter, mRNA; actives raise or lower the signal. The method, boiled down:
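mRNA induction of transfected cis-promoter reporters in HepG2 cells, 24 h post-dose. Detection: RT-PCR with 6-FAM-labelled products, HpaI digest, capillary electrophoresis. DMSO served as negative control and baseline.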

Assay [16] can be described thus: ATG_TA_CIS: Attagene CIS-FACTORIAL HepG2 Assay for human TA Basal Promoter (AID 2282964). To be noted: HepG2 Attagene CIS-factorial TA basal promoter reporter; actives raise or lower the signal. In a few lines:
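HepG2 cells transiently transfected with multiple reporter units under cis promoter elements, reporting endogenous transcription factor activity; this endpoint tracks the TA basal promoter as background control. Reporter mRNA after 24 h dosing measured by RT-PCR/capillary electrophoresis; bidirectional fits versus DMSO.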

Assay [17] in a line: ATG_TCF_b_cat_CIS: Attagene CIS-FACTORIAL HepG2 Assay for human T-Cell-Factor with beta-catenin (TCF/b-cat) (AID 2282965). The following applies: HepG2 TCF/beta-catenin cis-reporter transcription, actives raise or lower the signal. In a few lines: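 HepG2, transient MRTU transfection, cis-element-driven reporters (endogenous TFs). 24 h compound exposure. Readout: reporter mRNA by RT-PCR + 6-FAM primer extension, HpaI digest, capillary electrophoresis. Gain/loss fit vs DMSO baseline.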

The target of assay [18] is Signal transducer and activator of transcription 3 (Homo sapiens) (UniProt P40763). The assay can be described thus: ATG_STAT3_CIS: Attagene CIS-FACTORIAL HepG2 Assay for human Signal Transducer and Activator of Transcription 3 (STAT3) (AID 2282963). The following applies: HepG2, Attagene cis-factorial STAT3 reporter transcription; actives raise or lower the signal. The method, boiled down:
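Values derive from bidirectional fits relative to DMSO of reporter mRNA levels, measured by RT-PCR with capillary electrophoresis, in HepG2 cells carrying transiently transfected cis-regulated reporter units and exposed 24 h.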

Assay [19] in a line: ATG_GRE_CIS: Attagene CIS-FACTORIAL HepG2 Assay for human Glucocorticoid Response Elements (GRE) (AID 2282947). The following applies: HepG2 GRE cis-reporter, Attagene multiplex mRNA; actives raise or lower the signal. The method, boiled down:
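Endogenous transcription factor activity is read through cis-element reporter constructs transiently transfected into HepG2 cells. After 24 h treatment, labelled RT-PCR products are resolved by capillary electrophoresis; DMSO sets baseline for bidirectional curve fitting.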

Sequence of Paired box protein Pax-6 (Homo sapiens) (P26367 whole entry, looked up): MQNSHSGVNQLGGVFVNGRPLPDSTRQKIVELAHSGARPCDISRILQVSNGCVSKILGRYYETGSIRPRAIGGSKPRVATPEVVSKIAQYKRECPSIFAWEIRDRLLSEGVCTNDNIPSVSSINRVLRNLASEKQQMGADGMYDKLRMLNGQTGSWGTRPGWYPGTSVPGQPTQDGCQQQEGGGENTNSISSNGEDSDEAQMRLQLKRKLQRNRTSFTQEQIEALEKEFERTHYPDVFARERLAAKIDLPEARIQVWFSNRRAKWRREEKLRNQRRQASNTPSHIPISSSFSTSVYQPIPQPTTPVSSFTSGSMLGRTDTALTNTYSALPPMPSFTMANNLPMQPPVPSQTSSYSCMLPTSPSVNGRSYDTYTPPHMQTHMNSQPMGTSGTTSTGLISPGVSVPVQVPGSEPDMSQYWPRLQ
Sequence of Heat shock factor protein 1 (Homo sapiens) (Q00613 whole entry, looked up): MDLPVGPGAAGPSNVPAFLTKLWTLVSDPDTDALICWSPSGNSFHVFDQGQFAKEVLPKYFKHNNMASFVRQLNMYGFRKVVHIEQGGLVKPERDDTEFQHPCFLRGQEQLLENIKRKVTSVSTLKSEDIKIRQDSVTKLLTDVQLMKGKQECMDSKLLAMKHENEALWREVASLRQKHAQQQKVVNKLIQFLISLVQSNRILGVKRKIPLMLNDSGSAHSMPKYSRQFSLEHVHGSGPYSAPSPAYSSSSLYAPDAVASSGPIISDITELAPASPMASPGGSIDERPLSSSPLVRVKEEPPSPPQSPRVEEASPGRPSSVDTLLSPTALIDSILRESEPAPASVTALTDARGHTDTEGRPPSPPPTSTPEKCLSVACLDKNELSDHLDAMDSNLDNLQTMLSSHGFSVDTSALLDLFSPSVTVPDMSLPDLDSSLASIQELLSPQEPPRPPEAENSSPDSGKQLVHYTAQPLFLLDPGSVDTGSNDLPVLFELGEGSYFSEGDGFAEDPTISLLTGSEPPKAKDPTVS
Sequence of Signal transducer and activator of transcription 3 (Homo sapiens) (P40763 whole entry, looked up): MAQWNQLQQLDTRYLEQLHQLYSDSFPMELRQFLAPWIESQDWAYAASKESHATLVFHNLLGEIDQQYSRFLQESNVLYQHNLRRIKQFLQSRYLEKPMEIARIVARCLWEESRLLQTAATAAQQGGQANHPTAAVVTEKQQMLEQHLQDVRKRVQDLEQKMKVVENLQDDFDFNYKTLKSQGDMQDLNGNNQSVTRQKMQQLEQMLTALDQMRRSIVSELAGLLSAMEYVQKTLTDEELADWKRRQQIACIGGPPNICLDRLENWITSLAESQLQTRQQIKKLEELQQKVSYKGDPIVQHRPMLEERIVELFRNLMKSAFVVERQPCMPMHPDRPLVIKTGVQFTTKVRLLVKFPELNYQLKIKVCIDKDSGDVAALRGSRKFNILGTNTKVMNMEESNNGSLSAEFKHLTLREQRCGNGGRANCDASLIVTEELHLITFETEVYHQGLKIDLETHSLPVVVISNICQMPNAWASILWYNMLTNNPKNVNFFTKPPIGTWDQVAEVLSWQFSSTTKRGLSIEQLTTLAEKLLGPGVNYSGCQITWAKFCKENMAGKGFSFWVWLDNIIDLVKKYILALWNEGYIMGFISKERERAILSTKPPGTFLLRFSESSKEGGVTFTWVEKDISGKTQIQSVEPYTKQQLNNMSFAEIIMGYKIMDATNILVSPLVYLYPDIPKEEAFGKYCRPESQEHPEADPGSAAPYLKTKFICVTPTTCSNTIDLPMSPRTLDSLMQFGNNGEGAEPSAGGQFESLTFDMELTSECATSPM

Consider `CCC(=O)OCCC(C)CCC=C(C)C` (stereo not given), for which the outcome in assay [1], in assay [2], in assay [3], in [4], in assay [5] and in [6] was inactive. Also, the compound was called inactive in [7], in assay [8], in [9], in assay [11], in assay [12] and in assay [13]. For the same compound, the result in assay [14], in assay [15], in assay [16] and in [17] was inactive. Moreover, the concentration at half-maximal activity (AC50) in assay [10] is 41.1 µM (active).

Turning to `O=C(COc1ccc(Cl)cc1)N1CCN(Cc2ccc3c(c2)OCO3)CC1`, the AC50 is 58 µM (active) in assay [1]; 19.8 µM (active) in [4]; 151 µM (active) in assay [6]; 74.6 µM (active) in [7]; 57.7 µM (active) in assay [9]; 4.76 µM (active) in [10]. In addition, the AC50 in assay [15] was 27.1 µM (active). Besides, the outcome in assay [2], in assay [3], in assay [5], in [8], in [12] and in assay [13] was inactive. Moreover, the compound was classed as inactive in [14], in assay [18] and in [17].

Take `CC(C)(CO)[N+](=O)[O-]`: the call in [19], in assay [3], in assay [4], in assay [5], in assay [6] and in assay [7] was inactive. For the same compound, the outcome in assay [8], in assay [9], in assay [10], in assay [12], in [13] and in [14] was inactive. The outcome in assay [15], in [18] and in [16] was inactive.

In the case of `CCCCCCCCCCCCN(CCCCCCCCCCCC)CCCCCCCCCCCC`, the result in [1], in [3], in assay [4], in assay [5], in assay [6] and in [7] was inactive. For the same compound, the outcome in assay [8], in [9], in [10], in assay [11], in assay [12] and in assay [13] was inactive. Besides, the result in assay [14], in assay [15], in assay [18] and in assay [17] was inactive.

With `O=C[C@@H](O)[C@H](O)[C@H](O)CO`, the call in [1], in [2], in [3], in [4], in assay [5] and in assay [6] was inactive. Also, the outcome in assay [8], in assay [9], in [10], in assay [11], in [12] and in [13] was inactive. Also, the compound was called inactive in [15], in assay [18], in assay [16] and in [17].

With `CCCOCC(C)O` (stereo not given), the outcome in assay [1], in assay [3], in assay [5], in assay [6], in assay [7] and in assay [9] was inactive. The call in assay [11], in [12], in assay [13], in assay [14], in assay [15] and in [18] was inactive. The compound was classed as inactive in [16] and in [17]. The half-maximal activity concentration (AC50) in assay [4] was 24.8 µM (active); in assay [10], 25.5 µM (active).

For `O=C(O)COCCN1CCN(C(c2ccccc2)c2ccc(Cl)cc2)CC1` (stereo not given), the compound was called inactive in assay [1], in assay [2], in [3], in [6], in assay [7] and in assay [8]. Besides, the compound was called inactive in assay [10], in [12], in assay [13], in [14], in [15] and in assay [18]. The compound was classed as inactive in assay [16] and in assay [17].
